Tgondii IFNg – inhibitors of Toxoplasma gondii growth with IFN-gamma; 3.8% of 69,000 active; activity change, negative = inhibition, % (test concentration not listed); Toxoplasma gondii growth in IFN-gamma-treated host cells; active compounds read low; AID 1259416; in the data active = activity change below about -70%, passing the limit was not always enough;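 also: host cells are HeLa cells infected with Toxoplasma gondii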
Starred values were filed as active, the others as inactive; ! = repeats disagree. The full list was thinned out, with hits kept by preference.

What do the screens show for `Cc1nc(NC(=O)CCC(=O)N2CCC(c3ccccc3)C2)sc1C` (stereo unspecified)?
Tgondii IFNg: 12

How did C[C@@H]1CN([C@@H](C)CO)S(=O)(=O)c2ccc(-c3cccc(C#N)c3)cc2O[C@H]1CN(C)C(=O)c1ccccc1 do in these assays?
Tgondii IFNg: -99*

Results for CN1CCCC2(CCN(C(=O)CCn3ccc(=O)[nH]c3=O)C2)C1=O (stereo unspecified) ?
Tgondii IFNg: -13

Results for COc1ccc(C(=O)N2C[C@@H]3[C@H](c4ccccc42)[C@H](CO)N3Cc2ccccc2Cl)cc1 ?
Tgondii IFNg: -1

Results for C=CCOc1ccccc1NC(=O)c1csc(C(C)=O)c1 ?
Tgondii IFNg: 9

How did C[C@]12CC[C@@H]3c4ccc(O)cc4C[C@@H](CCCCCCCCCS(=O)CCCC(F)(F)C(F)(F)F)[C@H]3[C@@H]1CC[C@@H]2O (stereo partly specified) do in these assays?
Tgondii IFNg: -78*

Results for COc1ccc(-c2nc3c(s2)CN(S(=O)(=O)c2c(C)cc(C)cc2C)CC3)cc1 ?
Tgondii IFNg: 5

How did CN1CCn2c(-c3ccccc3)cnc2C12CCN(S(=O)(=O)c1ccccc1)CC2 do in these assays?
Tgondii IFNg: -108*

What do the screens show for `C#Cc1cccc(Nc2ncnc3cc(OCCOC)c(OCCOC)cc23)c1`?
Tgondii IFNg: -47

What do the screens show for `O=C(O)CSCCCC(=O)Nc1ccc(Br)cc1`?
Tgondii IFNg: -3

Results for Cc1nc(C)c(C(=O)c2ccccc2)cc1C(=O)c1ccccc1 ?
Tgondii IFNg: -10

Results for Cc1ccsc1-c1nc(CN2CCc3c(nc(CC4CC4)[nH]c3=O)C2)c(C)o1 ?
Tgondii IFNg: 11

What do the screens show for `O=C(OCCOCCO)c1ccccc1Nc1cccc(C(F)(F)F)c1`?
Tgondii IFNg: 39

Results for COc1nc2c(cc1C(=O)N1CCC(O)(c3ccc(C)cn3)CC1)CCC2 ?
Tgondii IFNg: -2

What do the screens show for `O=c1[nH]c(Cc2ccccc2)nc2c1C1(CCCCC1)Cc1ccccc1-2`?
Tgondii IFNg: -3

How did COc1ccc([C@@H]2CC(=O)c3c(O)cc(O[C@@H]4O[C@H](CO[C@@H]5O[C@@H](C)[C@H](O)[C@@H](O)[C@H]5O)[C@@H](O)[C@H](O)[C@H]4O)cc3O2)cc1O do in these assays?
Tgondii IFNg: 10

Results for Cc1oc(-c2cccc(C(F)(F)F)c2)nc1CN(C)Cc1cnc(N)nc1 ?
Tgondii IFNg: -2

Results for CCOCCCNC(=O)C1=C(C)C(=O)OC12CCN(S(=O)(=O)CC)CC2 ?
Tgondii IFNg: 35

How did CC1CCN(C(=O)c2cc3ccccc3s2)CC1 do in these assays?
Tgondii IFNg: 19

What do the screens show for `O=C(CCc1nc(-c2cccnc2)no1)N1CCC(c2cc3cccnc3c(=O)[nH]2)CC1`?
Tgondii IFNg: 22

How did COc1cc(OC)cc(C(=O)NCCc2csc(-c3ccc(F)cc3)n2)c1 do in these assays?
Tgondii IFNg: 27

What do the screens show for `O=C(c1ccn[nH]1)N1CCCC2(CC(Oc3cccnc3)CO2)C1` (stereo unspecified)?
Tgondii IFNg: -95*

What do the screens show for `COc1ccc(CNc2ccc(Br)cc2)c(OC)c1OC`?
Tgondii IFNg: 34

What do the screens show for `CCN(CC)C(=O)c1nc(-c2ccc(C)cc2)n2c1CCCCC2`?
Tgondii IFNg: -32

How did CCO[C@@H]1CN(S(=O)(=O)c2cccnc2)[C@H]2CCCO[C@@H]12 do in these assays?
Tgondii IFNg: 6

How did CCOC(=O)c1nc(NCCOC)c2ccccc2n1 do in these assays?
Tgondii IFNg: 104

What do the screens show for `CCS(=O)(=O)N1CCC2(CC1)OC(=O)C(C)=C2C(=O)NCc1ccc2c(c1)OCO2`?
Tgondii IFNg: 6

How did CCS(=O)(=O)N1CC[C@@H]2[C@@H](CO[C@H]2CNc2ncccn2)C1 do in these assays?
Tgondii IFNg: 1

How did Cc1oc2cc(O)cc(O)c2c(=O)c1-c1ccccc1 do in these assays?
Tgondii IFNg: 261

What do the screens show for `Fc1ccc(C(CCCN2CCN3CCCCC3C2)c2ccc(F)cc2)cc1` (stereo unspecified)?
Tgondii IFNg: -62

What do the screens show for `O=C(c1cccnc1)N1CCC(c2cc(=O)[nH]c(-c3cnccn3)n2)CC1`?
Tgondii IFNg: 7

Results for CCc1nc(OCC(=O)Nc2cc(C)cc(C)c2)c2ccccc2n1 ?
Tgondii IFNg: -6

What do the screens show for `CCc1cnc(N2CCC3(CC2)CCN(c2cnn(C)c2)C3=O)nc1`?
Tgondii IFNg: 24

What do the screens show for `CCOC(=O)C1CCN(C(=O)c2oc3ccc4c(c3c2C)C(=O)CC2(CCCCC2)O4)CC1`?
Tgondii IFNg: 325

What do the screens show for `Cc1cc(C(=O)N2CC[C@H](O)[C@@H](O)C2)ccc1-n1cccc1`?
Tgondii IFNg: 0

How did Cc1cc(CNC(=O)c2cc3ccccc3s2)c2ccccc2n1 do in these assays?
Tgondii IFNg: 12

Results for COc1ccc(C(=O)NCCc2csc(-c3ccc(Cl)cc3)n2)c(OC)c1 ?
Tgondii IFNg: -85*

Results for O=C(c1ccccn1)N1CC2CN(C(=O)c3cscn3)CC2C1 (stereo unspecified) ?
Tgondii IFNg: 12

Results for CCn1c(=O)n(CC)c2cc(NC(=O)c3cccc(N4CCCC4=O)c3)ccc21 ?
Tgondii IFNg: 72

How did CC(C)NC(=O)N1CCC2(CC1)c1ncc(-c3ccnn3C)n1CCN2C do in these assays?
Tgondii IFNg: -89*

Results for CCc1cn[nH]c1C1CCCN(C(=O)c2n[nH]c3ccc(C)cc23)C1 (stereo unspecified) ?
Tgondii IFNg: 32

What do the screens show for `CCCCN(CCCNc1nc(C(=O)OCC)nc2ccccc12)c1ccccc1`?
Tgondii IFNg: -78*

What do the screens show for `Cc1nnc2n1CC(c1cccc(C(=O)Nc3ncc(Cc4ccccc4F)s3)c1)CC2` (stereo unspecified)?
Tgondii IFNg: -48

Results for O=C(NCCn1ncc2ccccc2c1=O)c1cccc2c1NCCC2 ?
Tgondii IFNg: -20

What do the screens show for `O=C(Nc1cccc2c1CCCC2)c1cccs1`?
Tgondii IFNg: 22

Results for CCc1ccc(C(=O)Nc2ccc3c(c2)CCC(=O)N3CCOC)cc1 ?
Tgondii IFNg: -74*

How did O=C(NCCc1csc(-c2cccc(F)c2)n1)c1ccc(F)cc1 do in these assays?
Tgondii IFNg: -62

Results for Cc1cccc(C(=O)NCCc2csc(-c3ccccc3)n2)c1 ?
Tgondii IFNg: 152

Results for Cc1cc(C(=O)N2CC(=O)N(C3CCCCC3)CC(OCc3ccccc3)C2)nc(C)n1 (stereo unspecified) ?
Tgondii IFNg: 10

How did c1ccc(-c2[nH]ncc2-c2ccnc3ccccc23)nc1 do in these assays?
Tgondii IFNg: -80*!

What do the screens show for `CN1C[C@H](C(N)=O)[C@@H](c2ccc(CN(C)S(=O)(=O)c3ccc4c(c3)OCCO4)cc2)C1`?
Tgondii IFNg: 26

How did O=C(Nc1cc(F)cc(F)c1)c1c(O)c2cccnc2n(-c2cccc(F)c2)c1=O do in these assays?
Tgondii IFNg: -106*

What do the screens show for `CC(C)n1cnc2c1C(C(=O)N1CCCC(O)C1)N(C(=O)c1ccccc1)CC2` (stereo unspecified)?
Tgondii IFNg: 4

What do the screens show for `COc1ccc2c(c1)NC1(CCN(C(=O)c3ccc(Br)o3)CC1)c1cccn1-2`?
Tgondii IFNg: -79*

How did Cc1nn(-c2ccc3ccccc3n2)c2c1C(=O)CC(C)(C)C2 do in these assays?
Tgondii IFNg: -95*

What do the screens show for `CCN(Cc1cccc(C(=O)Nc2cnn(C)c2)c1)Cc1nc(C)no1`?
Tgondii IFNg: 6

How did COC(=O)[C@@H]1Cc2c([nH]c3ccccc23)CN1C(=O)c1cc(C)nc(C)n1 do in these assays?
Tgondii IFNg: -72*

What do the screens show for `Cc1ccc(NC(=O)N2CCC3(CC2)CC(CC(=O)N(C)C)c2ccccc2O3)cc1` (stereo unspecified)?
Tgondii IFNg: -1
